# In all, about 69,000 compounds went through this assay and about 8,600 (12%) showed an effect of 50% or more. This excerpt belongs to a sample that is enriched for strong results.
# System: Plasmodium berghei
# Experiment: Screen against P. berghei liver stage (PbLuc), transformed with Luciferase, at 10uM
# Assay type: functional, HepG2
# Conditions: tested at 10 uM
row,Compound,INHIBITION [%]
1,COc1cc(CN2CC[C@H](NC(C)=O)[C@@H](O)CC2)ccc1F,-13.7
2,CNc1nc(C(=O)NCC2CCOc3ccccc3C2)cs1 (centres undefined),53.3
3,CC(NC(=O)OC(C)(C)C)c1nnc(S(=O)(=O)Cc2ccc(Cl)cc2)o1 (centres undefined),-19.1
4,O=C(O)[C@@H]1CN(C(=O)c2ccc(Cl)cc2)C[C@H]1c1cccc(F)c1,13.3
5,CC(C)CS(=O)(=O)N1C[C@@H]2C[C@H](C(=O)N3CCCC3)[C@H](C1)O2,32.5
6,CS(=O)(=O)NCC1(c2ccccc2Br)CC1,46.6
7,CC(C)OCCCNS(=O)(=O)c1ccc2c(c1)NC(=O)C(C)O2 (centres undefined),-4.87
8,CO[C@@H]1CC[C@H]2[C@H]1OCCN2CCOCc1ccccc1,4.98
9,O=C(c1ccc2c(c1)CCCC2)N1CCn2ncnc2C1,-0.275
10,CN(C)C[C@]12COC[C@H]1CN(Cc1ccc3c(c1)OCO3)C2,28.5
11,Cc1noc([C@@H]2CCO[C@@H]3CCN(Cc4ccc(C)s4)C[C@@H]32)n1,53.2
12,O=C(c1ccco1)N1CCCC2(CN(Cc3cccs3)CCO2)C1 (centres undefined),2.02
13,O=C(c1ccsc1)N1CCCC(c2cc(C(F)(F)F)[nH]n2)C1 (centres undefined),57.2
14,COCCN1CCC2(CC1)CN(C(=O)c1ccccc1)CCO2,39.5
15,COc1ccc(C(=O)CCc2nc(C3CC3)no2)cc1,-23.3
16,Cc1ccccc1Cn1nnc2cc3c(cc2c1=O)OCCO3,37.5
17,COCc1nc2cc(NCc3ccncc3)ccc2o1,18.5
18,N#CCCn1cnc2c(Br)cc(Br)cc2c1=O,44.2
19,CCN(CC)C(=O)CSc1sc2c(O)cc(=O)[nH]c2c1C(N)=O,4.07
20,CCOCC1CN(C(=O)c2ccncc2)Cc2nn(C)cc21 (centres undefined),-46.9
21,O=C1COC2(CCN(Cc3ccsc3)CC2)CN1,24.9
22,Cc1ccc(CN2CCC(n3cc(CN4CCC(O)CC4)nn3)CC2)s1,7.43

row,Compound,INHIBITION [%]
1,Cc1cc(C2CCCN2Cc2cccc(C(=O)Nc3nccs3)c2)no1 (centres undefined),-30.7
2,O=C(CN1C(=O)CCC1=O)NCc1cc(C2CC2)n(C2CCCC2)n1,13.9
3,COc1ccc(-c2ccncc2)cc1CNC1CCCC1,51.7
4,O=C(Nc1ccccc1)[C@H]1C[C@H]2CN(C(=O)Nc3ccccc3)C[C@@H]1O2,7.31
5,CCS(=O)(=O)N1CCc2c(cccc2NC(=O)NCCO)C1,50.8
6,CCOCC(O)CN1CCN(C(=O)Cc2ccc3c(c2)CCO3)CC1 (centres undefined),9.25
7,Cc1cc(-c2ccccc2C(=O)O)nc(C2CCCN(C(C)C)C2)n1 (centres undefined),13
8,Cc1nccn1CC1CCCN(C(=O)Cc2ccsc2)C1 (centres undefined),42.5
9,Cc1nc(N(C)C2CCCCC2)ncc1C(C)NC(=O)c1cscn1 (centres undefined),59.2
10,Cc1ncc(-c2ccnc(SCCN(C)C)n2)c(-c2ccco2)n1,70.8
11,Cn1cc(NC(=O)N2CCC(Cc3ccccc3)CC2)ccc1=O,20.45
12,CC(C)CC(=O)N1CC(=O)N(CCc2ccccc2)CC(O)C1 (centres undefined),0.284
13,CCC1(CC)C(=O)NC(=O)N/C1=N/c1cccc(OC)c1,58.2
14,Cc1csc([C@H]2C[C@@H]3CCN(Cc4cc(C)on4)C[C@H]3O2)n1,64.7
15,Cc1cc(N2CCC(CO)(CC3CCCCO3)CC2)nc2ccccc12 (centres undefined),53
16,Cc1cc(C)n(C2CCCN(C(=O)CCc3nccs3)C2)n1 (centres undefined),21.6
17,NC(=O)c1ccnc(N2CCCC(CO)(Cc3ccc(F)cc3)C2)c1 (centres undefined),43.5
18,CCN1CCN(C(C)CNC(=O)Nc2nnc(C(C)C)s2)CC1 (centres undefined),-11.6
19,NC(=O)C1CCN(C(=O)NCc2cccnc2OCC(F)(F)F)C1 (centres undefined),56.4
20,COC(=O)CCNC(=O)c1nc(NS(=O)(=O)c2ccccc2)sc1C,32.2
21,CCc1nccn1CC1CCCN1S(=O)(=O)N1CCCOCC1 (centres undefined),-9.39
22,Cc1cccc(OCCN2CCN(Cc3noc(C)n3)CC2)c1,30.6

row,Compound,INHIBITION [%]
1,CN(C)C(=O)c1cccc(CN2CCOC(Cn3cncn3)C2)c1 (centres undefined),41.5
2,CCCOCCNc1nc2c(s1)c(C)nn2C,-18.6
3,O=C(CSc1nnc(N2CCOCC2)s1)NCc1cccs1,-21.5
4,CN(C)c1ccc(C(=O)NCC2(O)CCOCC2)cc1,-3.95
5,COc1cccc(CC(=O)N2CCN(C)c3ncccc3C2)c1,-93
6,Cc1nc(CN2CCN(C(=O)c3scnc3C)CC2)cs1,-17.1
7,CN1CCCc2c1nc1c(c2N)CCCC1,7.38
8,CNC(=O)[C@H]1C[C@@H]2CN(S(=O)(=O)c3ccc(OC)cc3)C[C@@H]2N1C,46.6
9,Cc1cc(-c2cnn(CCNC(=O)C3CC3)c2C2CC2)on1,59.7
10,COc1ccc2c(c1)C(C(=O)N(C)CCCc1nccn1C)CC(=O)N2 (centres undefined),23
11,CN(CCO)CC1COCCN1C(=O)C1CCCCC1 (centres undefined),40.7
12,CCCN1CCCC2(CCN(S(=O)(=O)c3cc(C)nn3CC)C2)C1=O (centres undefined),21.2
13,CC(C)c1noc(CN(Cc2cccs2)C2CC2)n1,41.8
14,CN(C)CCCNC(=O)c1cnc(Cc2ccc(F)cc2)s1,73.1
15,CN(C)C(=O)CN1CCc2ncnc(NC3CCC3)c2CC1,72.9
16,Cc1nccc(N[C@H]2CN(CC(C)(C)N3CCOCC3)C[C@@H]2C2CC2)n1,-10.6
17,Cc1nc(C)c(C)c(N2CCC3(CCOC3)C2)n1 (centres undefined),-129
18,Cc1ncsc1CN1CC[C@H](O)[C@@H](n2cnc3c(N)ncnc32)CC1,50.1
19,Cc1ccc(CN2CCC3(CC2)CCN(C(=O)c2cccnc2)C3)o1,34
20,Cc1cccnc1C(=O)N1CCCC(Cc2cncc3ccccc23)C1 (centres undefined),-63.5
21,Cn1c(=O)n(C)c2nc(Cl)c(CC(=O)c3ccc(F)cc3)n2c1=O,48.3
22,Cc1ccc(-c2nc(CN3CCC(C(=O)N(C)C)CC3)cs2)o1,39.5

row,Compound,INHIBITION [%]
1,CN(C)C(=O)C1CSCN1C(=O)CCc1ccco1 (centres undefined),-75
2,Cc1nc(C)n(CC2CCCN(c3ncnc4ccccc34)C2)n1 (centres undefined),88.2
3,c1ccc(CNC[C@H]2COCc3nc4cccnc4n32)cc1,54.7
4,COCCn1ccc2c(C(=O)NCC3CCCO3)cccc21 (centres undefined),23.7
5,COc1cc(N2CCC3(CC2)CC(N2CCN(C)CC2)CO3)ncn1 (centres undefined),26
6,CCn1cc(CN2CCC(O)(Cn3ccc4ncccc43)CC2)cn1,38.8
7,COCCN1CCC2(CCN(Cc3ccc(OC)cc3)CC2)C1=O,38.3
8,Cc1nc(CN(C)Cc2nc(-c3sccc3C)oc2C)no1,56.3
9,C[C@@H](N)C(=O)N1CCC(c2[nH]ncc2-c2ccccc2)CC1,36.15
10,Cc1nn(CCC#N)c(C)c1CCC(=O)N(C)Cc1ccsc1,19.8
11,Cc1ccn(CCC(=O)N2CCCC(Cc3cccnc3)C2)n1 (centres undefined),41.2
12,CCCN1CCCn2nc(CNS(=O)(=O)c3cnn(CC)c3)cc2C1,29.1
13,CC(C)n1ccnc1C1CCCN(c2ccccn2)C1 (centres undefined),24.6
14,Cc1cc(CN2CC[C@H]3C[C@H](C(=O)Nc4cccnc4C)O[C@@H]3C2)no1,48.6
15,CCCNC(=O)Cn1nc(C(C)C)c2cnn(C(C)(C)C)c2c1=O,-7.35
16,COC(=O)CNC(=O)C12CCC(=O)N1c1cc(Cl)ccc1S2 (centres undefined),15.9
17,Cc1noc(C)c1-c1ccc(C2CCCN2C(=O)c2cnn(C)c2)nc1 (centres undefined),-32.2
18,CC1CCCCN1C(=O)COc1nc(C(C)(C)C)no1 (centres undefined),-29.2
19,Clc1ccc(CN2CCC(C3CCN(Cc4cccnc4)CC3)C2)cc1 (centres undefined),36.8
20,CNC(=O)[C@H]1C[C@@H]2CN(S(=O)(=O)c3cccc(F)c3)C[C@@H]2N1C,-23.8
21,CC(=O)NC1Cc2ccc(S(=O)(=O)NCCNc3ccccn3)cc2C1 (centres undefined),-18.8
22,CCCc1nc(CN2CCN(C(C)c3nc(C4CC4)no3)CC2)no1 (centres undefined),-27.8

row,Compound,INHIBITION [%]
1,COc1c(C2CCCN2C(=O)c2ccco2)c(C)nn1C (centres undefined),7.18
2,CCc1[nH]n(C)c(=N)c1-c1ccc2c(c1)OCO2,53.6
3,CC(C)c1nc(C2CCCN(C(=O)c3ccc4c(c3)OCO4)C2)no1 (centres undefined),45.1
4,Cc1cc(-c2cnc(N3CCSCC3)nc2C(C)C)on1,50.8
5,COc1ccc(S(=O)(=O)C(F)(F)F)cc1NC(=O)CSC,63.7
6,O=C(NC1CCC1)C1=NOC2(CCN(Cc3ccc(F)cc3)C2)C1 (centres undefined),64.9
7,COc1cccc(CN2CCC3(CCN(c4ncc(F)cn4)CC3)C2)c1,46.7
8,COC(=O)c1cccc(C(=O)N(C)Cc2cccc(O)c2)c1,7.44
9,O=S(=O)(C1CC1)N1C[C@H]2CCC[C@@]2(COc2ccccn2)C1,0.79
10,Cc1nc(CN(C)CC2CCCN(CCc3ccc(Cl)cc3)C2)no1 (centres undefined),40.8
11,Cc1cnn(CCNCc2nc(CNC(=O)c3ccccc3)no2)c1,7.08
12,CN(C)c1ncc(-c2cncn2CCc2ccc3c(c2)OCCO3)cn1,-12.3
13,Cc1ccc(C)c(-n2ncc(C(=O)N(C)CCc3ccccn3)c2N)c1,-3.33
14,Cc1ccnc(CC(C)N(C)c2cc(CCN)nc(C)n2)c1 (centres undefined),45.2
15,O=C(CCc1nnc2ccccn2c1=O)NCc1ccc2c(c1)OCO2,57
16,COCCN1CCC2(CC1)CCN(Cc1ccccn1)CC2,-67.6
17,CC(c1ccncc1)N(C)C(=O)NCCOc1ccc(C#N)cc1 (centres undefined),34.7
18,COc1ccc(C(=O)C2CCCN(Cc3ccncc3)C2)cc1OC (centres undefined),63
19,Cc1csc([C@H]2C[C@H]3CN(Cc4cc(C)on4)CC[C@@H]3O2)n1,46.6
20,N#Cc1ccc(NCc2cc3n(n2)CCCN(C(=O)C2CCC2)C3)nc1,14.6
21,COc1ccc(CNC(Cc2cccs2)c2nc(C)c(C)s2)cc1OC (centres undefined),30.4
